# Sampled rows, rich in hits. Any-hit rate of the full collection: about 0.64%.
# Vif inh = HIV Vif inhibition; actives 0.35% (n = 340,000); inhibition, % at 7.49 µM; HEK293T cells, Vif self-association by quenched fluorescence, imaging, 24 h; AID 602346; in the data active means inhibition above about 50%, passing the limit was not always enough; inconclusive means no clear call, values can overlap the other calls; inactive means below about 31%
# PvdQ inh = P. aeruginosa PvdQ acylase inhibition; purified PvdQ acylase, fluorescence plate reader; inhibition, % at 10 µM; actives 0.063% (n = 340,000); AID 488965; in the data active means inhibition above about 30%, passing the limit was not always enough; inconclusive means no clear call, values can overlap the other calls;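 further: 0% = vehicle neutral wells and 100% = reference inhibitor wells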
# AI-2 QS mod = modulates the Vibrio harveyi AI-2 quorum sensing system; Vibrio harveyi JMH597 AI-2 luminescence/OD600 ratio, 9 h; hits give low values; strain lacks LuxN and CqsS sensors; 0 = neutral-control median; actives 0.4% (n = 300,000); activity change, % at 7.5 µM; AID 2094; in the data active means activity change below about -75%, passing the limit was not always enough; inconclusive means no clear call, values can overlap the other calls;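 further: luminescence divided by OD600 gain over 9 h not by final OD600 alone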
# ERp5 block = blocks human ERp5 reductase activity on insulin | Q15084 | ERp5 insulin aggregation, absorbance 650 nm, 90 min | inhibition, % at 9.99 µM | actives 0.05% (n = 350,000) | AID 651711;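 active means mean replicate inhibition above about 25%, with every replicate also reaching it, limit read from the data, passing the limit was not always enough; inconclusive means only one of those two criteria met; inactive means neither criterion met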
# PDI inh = PDI (human) enzyme inhibition | PDI insulin aggregation turbidity, A650, 90 min | inhibition, % at 10 µM | actives 0.052% (n = 350,000) | AID 588391;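 active means mean inhibition across replicates of 30% or more, whatever share of single replicates reach that level; inconclusive means mean inhibition below 30% while every single replicate reaches 30%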
# Target sequence (P07237 whole entry, looked up): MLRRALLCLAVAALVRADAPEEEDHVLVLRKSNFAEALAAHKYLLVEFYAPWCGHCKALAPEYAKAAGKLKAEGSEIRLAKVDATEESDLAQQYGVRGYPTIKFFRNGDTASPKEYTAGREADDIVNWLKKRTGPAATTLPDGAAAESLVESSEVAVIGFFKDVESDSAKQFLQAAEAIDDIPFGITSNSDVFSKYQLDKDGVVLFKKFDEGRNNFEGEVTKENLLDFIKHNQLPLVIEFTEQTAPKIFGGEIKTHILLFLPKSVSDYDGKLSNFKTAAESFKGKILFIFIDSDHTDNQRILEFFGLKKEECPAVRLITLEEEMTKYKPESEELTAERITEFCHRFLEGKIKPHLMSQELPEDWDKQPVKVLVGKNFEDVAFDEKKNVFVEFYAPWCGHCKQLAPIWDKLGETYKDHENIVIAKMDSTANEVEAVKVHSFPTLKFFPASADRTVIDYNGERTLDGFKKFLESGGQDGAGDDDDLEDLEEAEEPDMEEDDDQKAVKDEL
# Numbers without * were called inactive; ? = inconclusive; . = no result shown.
SMILES,Vif inh,PvdQ inh,AI-2 QS mod,ERp5 block,PDI inh
O=C(/C=C/c1c(F)cccc1Cl)c1ccc(O)cc1,25.3,2.9,24.9,-1.1,79.2*
CN(C(=O)CSc1nc2ccccc2c(=O)n1-c1ccccc1F)C1CCS(=O)(=O)C1 (stereo not given),62.2*,12.9,.,-3.5,5.2
Nc1ncnc2c1ncn2C1OC(C(=O)NC2CC2)C(O)C1O (stereo not given),160.0*,16.3,.,0.2,-7.0
C[C@@H]1CN([C@@H](C)CO)C(=O)Cc2cc(NS(=O)(=O)c3cn(C)cn3)ccc2O[C@@H]1CN(C)CC1CC1,.,.,.,1.9,.
COc1ccc(C2=Nn3c(nnc3-c3ccccn3)SC2)cc1OC,26.5,-11.2,18.6,.,-4.1
C[C@H](CO)N1C[C@H](C)[C@@H](CN(C)C(=O)Nc2ccccc2)Oc2ccc(NS(=O)(=O)c3ccc(Cl)cc3)cc2CC1=O,.,.,.,0.9,.
CCOC(=O)N1CCN(Cc2cc(Cl)c3cccnc3c2O)CC1,.,.,-78.0*,2.0,.
O=C(Nc1cccc2ncccc12)c1ccc([N+](=O)[O-])o1,-0.6,-9.5,-108.6*,2.7,-2.6
CCCS(=O)(=O)Nc1cccc(-c2ccc3nnc(C)n3n2)c1,-7.5,-10.4,21.4,4.1,1.6
CCC(=O)N(C)C[C@@H]1Oc2cc(C#CCN(C)C)ccc2S(=O)(=O)N([C@@H](C)CO)C[C@@H]1C,.,.,.,4.6,.
CC(C)CC#Cc1ccc2c(c1)O[C@H](CN(C)C(=O)c1ccccn1)[C@H](C)CN([C@@H](C)CO)S2(=O)=O,.,.,.,-1.8,.
COc1ccc(CNC(=O)Nc2cccs2)cc1OC,56.1*,-7.2,27.7,.,-1.4
N#Cc1cc2nc(O)c(O)nc2cc1[N+](=O)[O-],51.1*,4.5,.,1.2,-1.0
COc1cccc(NC(=O)N[C@@H]2CC[C@@H](CC(=O)Nc3ccccc3)O[C@H]2CO)c1,.,.,.,5.6,.
COc1ccc2cc(-c3cc(C(=O)OCC(=O)NC4CCS(=O)(=O)C4)c4ccccc4n3)ccc2c1 (stereo not given),51.8*,-7.5,8.1,.,6.5
COc1ccc(NC(=O)c2cccc(S(=O)(=O)N3CCN(C)CC3)c2)c(OC)c1,54.3*,-8.8,-1.9,-9.2,-6.9
COc1ccc(C2=Nn3c(nnc3-c3ccc(OC)cc3)SC2)cc1,65.5*,-4.9,15.2,.,-0.1
[O-][n+]1cccc2c(Br)cc(Br)c(O)c21,-3.6,-1.6,-197.3*,-5.9,4.1
OC[C@H]1O[C@@H](n2cnc3c(NC4CCCC4)ncnc32)[C@H](O)[C@@H]1O,67.1*,1.1,17.0,2.1,7.0
N#C/C(=C\c1cn(Cc2ccccc2)c2ccccc12)C(=O)NCc1ccco1,25.3,1.6,-2.5,?,3.5
CCOC(=O)c1c(CN2CCN(C)CC2)n(-c2ccccc2)c2cc(Br)c(O)cc12,-0.9,-12.5,3.4,-2.1,14.1
Cc1cc(C)nc(N/N=C/c2cc3c(cc2[N+](=O)[O-])OCO3)n1,16.0,-2.5,4.1,-4.1,5.4
CCN(CC(=O)Nc1ccc2c(c1)OCCO2)C(=O)CC1CCCC1,-5.9,-6.0,31.0,.,32.9*
N#CN(Cc1ccccc1)Cc1ccccc1,12.1,92.3*,2.5,-2.4,1.5
COc1ccc2c3c([nH]c2c1)[C@H](CO)N(C(=O)c1ccc(F)cc1)CC31CCN(C)CC1,.,.,.,9.4,.
SMILES,Vif inh,PvdQ inh,AI-2 QS mod,ERp5 block,PDI inh
CCC#CCN(Cc1ccccc1Br)[C@H](/C=C/c1ccccc1)[C@@H](O)Cc1ccccc1,.,.,.,10.9,.
CCCNC(=O)C[C@H]1C[C@H]2c3cc(NS(C)(=O)=O)ccc3O[C@H]2[C@@H](CO)O1,.,.,.,26.7*,.
O=C(NCCc1ccncc1)[C@H]1[C@H](CO)[C@H]2Cn3c(ccc(-c4ccccc4)c3=O)[C@@H]1N2,.,.,.,2.9,.
O=C(CCCCn1ccc(=O)[nH]c1=O)Nc1ccc(O)c(C(=O)O)c1,78.1*,-10.8,.,-0.8,7.8
COC(=O)c1cnn(-c2cc(Oc3cccc(C)c3)ncn2)c1N,-4.5,-20.0,-87.6*,.,-5.3
O=C(OCc1nc2ccccc2s1)c1ccc(Br)o1,2.0,11.3,12.0,5.7,-0.8
CC(=O)Nc1ccc(NC(=O)Cn2cc3c(n2)CCCC3)cc1,24.7,6.8,44.0,.,1.9
CO[C@@H]1CN(C)C(=O)c2ccc(NC(=O)C3CC3)cc2OC[C@H](C)N(C(=O)c2cnccn2)C[C@H]1C,.,.,.,-0.8,.
Cc1nc(S(=O)(=O)N[C@@H]2CCCN(Cc3cccc(OCCO)c3)C2)cn1C,.,.,.,2.0,.
C[C@@H]1CN([C@@H](C)CO)C(=O)Cc2cc(NC(=O)c3ccncc3)ccc2O[C@@H]1CN(C)C(=O)NC1CCCCC1,.,.,.,-4.0,.
COc1ccccc1CN(C)c1ccc(S(=O)(=O)N2CCN(C)CC2)cn1,-0.4,-7.8,.,31.5*,23.9
O=[N+]([O-])c1cccc(N=NN(CCO)c2cccc([N+](=O)[O-])c2)c1,2.2,4.1,23.6,.,-6.3
O=c1[nH]c(=S)ccn1C1OC(CO)C(O)C1O (stereo not given),1.4,-11.2,-90.7*,0.2,.
C=CCNC(=S)NC(=O)c1csc([N+](=O)[O-])c1,-13.5,1.2,-103.8*,5.6,6.0
COc1ccc(OC)c(S(=O)(=O)N2CCCC(C(=O)NCc3cccnc3)C2)c1 (stereo not given),59.6*,4.3,5.6,1.6,-10.8
CC1CC(C)CN(C(=O)C2CCCN(c3ncnc4c3nc3n4CCCCC3)C2)C1 (stereo not given),-2.8,-14.4,-76.2*,1.0,5.1
Fc1ccc(N2CCN(c3ncnc4c3nnn4Cc3ccccc3Cl)CC2)cc1,.,-17.7,14.1,.,-4.6
COc1ccc(C(CC(=O)N2CCCCC2)c2c(O)cc(OC)cc2OC)cc1 (stereo not given),-7.7,-5.4,7.4,2.9,2.0
CCCNC(=O)C12CCC(C)(C(=O)O1)C2(C)C (stereo not given),0.4,.,0.9,-1.0,-2.0
Cc1ccc(C(=O)CC(=O)COc2ccc(Cl)cc2)cc1,11.2,-12.2,-79.0*,3.1,-6.9
COc1ccc(CN(C)C[C@H]2Oc3ccc(NC(=O)Nc4ccc5c(c4)OCO5)cc3C(=O)N([C@@H](C)CO)C[C@@H]2C)cc1,.,.,.,-2.0,.
C[C@H](CO)N1C[C@H](C)[C@@H](CN(C)S(=O)(=O)c2cccs2)OCCCC[C@H](C)Oc2ccc(NC(=O)CCC(F)(F)F)cc2C1=O,.,.,.,7.0,.
CC12CCC(C(=O)NCCc3ccccc3)(OC1=O)C2(C)C (stereo not given),51.9*,-7.5,12.1,0.4,3.4
COc1ccccc1N1C(=O)CCC1(C#N)c1ccccc1 (stereo not given),68.6*,-6.6,13.5,.,9.0
